# Measurements taken from PubChem BioAssay.
# Calls of active or inactive are those of the source.
# What was measured:
# [1] = tested on: Human papillomavirus type 1a protein E7 (residues 44-93); test: HPV1a E7 fragment binders on microarrays, primary screen, biochemical, small-molecule microarray, residues 44-93, 635 nm fluorescence (AID 1108); details: small-molecule microarray binding, fluorescence 635 nm; higher = more signal;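 further: E7 fragment applied at 1 µg/mL in TBST for 1 h at 4 C; score combines spot fluorescence with its signal to noise ratio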
# [2] = modulators of HCV replicon luciferase signal, primary screen, HCV replication inhibitor project, Huh7 cells, luciferase reporter (AID 1109); details: 48 h, higher = more signal;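 further: huh7 hepatoma cells harbouring a luciferase neomycin HCV replicon reporter; luciferase luminescence as measure of HCV replicon replication; test concentration not given here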
# [3] = target: Left-right determination factor 2 (Homo sapiens) (UniProt O00292); test: LEFTY2 binders on small-molecule microarrays, primary screen, biochemical, small-molecule microarray, 635 nm fluorescence scan (AID 1110); details: LEFTY2 binding, higher = more signal
# Left-right determination factor 2 (Homo sapiens), sequence (O00292 whole entry, looked up): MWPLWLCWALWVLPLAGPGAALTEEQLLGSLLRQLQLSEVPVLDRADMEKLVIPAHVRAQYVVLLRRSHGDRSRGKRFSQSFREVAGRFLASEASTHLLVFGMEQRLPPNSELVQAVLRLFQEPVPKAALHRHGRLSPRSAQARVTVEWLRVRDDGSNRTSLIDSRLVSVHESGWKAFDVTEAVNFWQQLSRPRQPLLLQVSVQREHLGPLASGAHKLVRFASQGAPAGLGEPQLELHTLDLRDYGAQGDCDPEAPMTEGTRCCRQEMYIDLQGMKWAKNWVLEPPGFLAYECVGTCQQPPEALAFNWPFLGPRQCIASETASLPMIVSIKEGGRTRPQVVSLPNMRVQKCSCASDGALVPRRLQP
# [4] = target: Calmodulin-1 (Homo sapiens) (UniProt P0DP23); test: CALM1 binders on microarrays, EGTA buffer, profiling panel, biochemical, small-molecule microarray, Cy5-labelled CALM1 (AID 1111); details: Cy5-CALM1 binding fluorescence, higher = more signal;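 further: labelled calmodulin applied in Tris saline Tween buffer holding calcium plus EGTA and DTT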
# [5] = target: Calmodulin-1 (Homo sapiens) (UniProt P0DP23); test: calcium-bound CALM1 binders on microarrays, profiling panel, artefact control for SMM control-protein annotation, biochemical, small-molecule microarray, Cy5-labelled CALM1, plus calcium (AID 1112); details: Cy5-CALM1 binding fluorescence, higher = more signal;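 further: score merges spot fluorescence with signal to noise from triplicate slides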
# [6] = small-molecule microarray binders of probe aWnt5a, primary screen, biochemical, biotinylated probe, 635/667 nm fluorescence (AID 1113); details: higher = more signal;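 further: score merges 667 nm fluorescence intensity with signal-to-noise per printed feature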
# [7] = small-molecule microarray binders of probe aShh, primary screen, biochemical, biotinylated probe, 635/667 nm fluorescence (AID 1114); details: higher = more signal;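 further: probe is biotin-labelled aShh protein from a stem cell growth factor screen; measures binding of labelled protein to compounds printed on the slide; score merges feature fluorescence at 667 nm with signal-to-noise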
# [8] = small-molecule microarray binders of probe aNog, primary screen, biochemical, biotinylated probe, 635/667 nm fluorescence (AID 1115); details: higher = more signal;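 further: probe is biotinylated aNog protein used at 0.15 µg/mL for 1 h at 4 C; z-score combines 667 nm fluorescence of each spot with its signal to noise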
# [9] = target: Torsin-1A-interacting protein 1 (Homo sapiens) (UniProt Q5JTV8); test: LAP1 binders from COS7 cell lysate, primary screen, small-molecule microarray, 635/667 nm fluorescence (AID 1116); details: COS7-hLAP1 lysate binding, 635 nm fluorescence, higher = more signal
# Torsin-1A-interacting protein 1 (Homo sapiens), sequence (Q5JTV8 whole entry, looked up): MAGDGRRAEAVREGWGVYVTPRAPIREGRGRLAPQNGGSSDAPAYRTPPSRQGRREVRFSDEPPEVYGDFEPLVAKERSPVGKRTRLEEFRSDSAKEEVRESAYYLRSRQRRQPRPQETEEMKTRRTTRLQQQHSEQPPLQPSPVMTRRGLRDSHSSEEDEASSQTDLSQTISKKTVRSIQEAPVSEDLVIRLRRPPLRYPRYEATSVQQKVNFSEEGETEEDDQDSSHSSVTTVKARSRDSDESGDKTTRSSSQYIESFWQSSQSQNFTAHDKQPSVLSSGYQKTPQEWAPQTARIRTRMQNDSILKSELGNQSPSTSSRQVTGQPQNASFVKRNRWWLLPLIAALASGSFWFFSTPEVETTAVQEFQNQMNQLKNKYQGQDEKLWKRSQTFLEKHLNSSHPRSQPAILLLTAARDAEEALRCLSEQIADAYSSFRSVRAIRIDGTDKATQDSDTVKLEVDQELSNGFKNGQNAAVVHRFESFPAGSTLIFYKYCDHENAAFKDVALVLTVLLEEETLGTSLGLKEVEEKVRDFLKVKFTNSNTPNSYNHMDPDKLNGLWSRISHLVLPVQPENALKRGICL
# [10] = target: Alpha-bungarotoxin (Bungarus multicinctus) (UniProt P60615); test: alpha-bungarotoxin binders on microarray, profiling panel, artefact control for SMM control protein annotation, biochemical, small-molecule microarray, Alexa647 label, 635/667 nm fluorescence (AID 1117); details: alpha-BTX-A647 binding fluorescence, higher = more signal
# Alpha-bungarotoxin (Bungarus multicinctus), sequence (P60615 whole entry, looked up): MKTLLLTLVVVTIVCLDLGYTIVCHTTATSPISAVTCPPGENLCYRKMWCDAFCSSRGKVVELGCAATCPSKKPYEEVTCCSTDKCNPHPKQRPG
# Albumin (Bos taurus) = Albumin (Bos taurus) (UniProt P02769); test: bovine serum albumin binders on microarray, profiling panel, artefact control for SMM control protein annotation, biochemical, small-molecule microarray, Alexa647 label, 635/667 nm fluorescence (AID 1118); details: BSA-A647 binding, fluorescence 635 nm, higher = more signal;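 further: score merges 667 nm emission intensity and signal-to-noise per printed compound spot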
# Albumin (Bos taurus), sequence (P02769 whole entry, looked up): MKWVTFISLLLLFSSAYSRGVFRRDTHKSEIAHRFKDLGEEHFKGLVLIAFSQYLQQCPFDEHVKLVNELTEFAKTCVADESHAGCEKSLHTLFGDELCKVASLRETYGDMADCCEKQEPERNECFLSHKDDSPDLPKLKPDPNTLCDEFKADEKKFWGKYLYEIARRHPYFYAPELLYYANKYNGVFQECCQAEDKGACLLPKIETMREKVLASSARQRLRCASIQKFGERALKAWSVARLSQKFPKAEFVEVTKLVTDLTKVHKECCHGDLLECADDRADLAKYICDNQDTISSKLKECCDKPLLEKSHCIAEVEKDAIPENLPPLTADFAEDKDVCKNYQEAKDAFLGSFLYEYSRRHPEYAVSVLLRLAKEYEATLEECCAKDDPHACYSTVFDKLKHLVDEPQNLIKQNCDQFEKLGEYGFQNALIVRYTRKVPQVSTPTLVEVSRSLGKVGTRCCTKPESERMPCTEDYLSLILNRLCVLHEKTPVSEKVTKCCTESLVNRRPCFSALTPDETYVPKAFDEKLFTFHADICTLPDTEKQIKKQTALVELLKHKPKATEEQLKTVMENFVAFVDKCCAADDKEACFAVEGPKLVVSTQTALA
# [11] = small-molecule microarray binders of probe aXIP, primary screen, biochemical, NeuroSMM set, 635/667 nm fluorescence (AID 1119); details: higher = more signal, called active from +8 up or from −8 down;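 further: probe is the protein aXip251-270 applied at 1 µg/mL to compound-printed slides; binding of probe to printed compounds measured as 667 nm fluorescence plus signal to noise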
# [12] = small-molecule binders of probe aNOTCH3, primary screen, biochemical, small-molecule microarray, 635/667 nm fluorescence (AID 1120); details: higher = more signal;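 further: probe is a biotin-tagged antibody raised against NOTCH3 rather than NOTCH3 protein; score merges spot fluorescence near 667 nm with spot signal to noise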
# [13] = small-molecule binders of probe aNOTCH2, primary screen, biochemical, small-molecule microarray, 635/667 nm fluorescence (AID 1121); details: higher = more signal;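 further: score merges feature fluorescence read at 667 nm with its signal to noise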
# [14] = target: Carbonic anhydrase 2 (Homo sapiens) (UniProt P00918); test: CAII small-molecule binders, profiling panel, biochemical, small-molecule microarray, Alexa647-labelled CAII (AID 1122); details: CAII-A647 binding fluorescence, higher = more signal
# [15] = COS7 lysate on small-molecule microarray, probe aHis, 635 nm (AID 1123); details: COS7 cell lysate, fluorescence, higher = more signal;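 further: z-score combines 667nm fluorescence intensity with signal-to-noise per printed compound spot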
# [16] = compound binding in COS7 lysate, probe aLAP1, primary screen, cell lysate, small-molecule microarray (AID 1124); details: probe aLAP1, fluorescence, higher = more signal;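 further: lysate comes from COS7 cells expressing LAP1 and is applied at 0.3 µg/mL; score merges spot fluorescence near 667 nm with signal-to-noise over triplicate slides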
# Sam68 (KHDRBS1) = test: Sam68 small-molecule binders, primary screen, biochemical, small-molecule microarray, 635 nm fluorescence (AID 1125); details: small-molecule microarray binding, higher = more signal;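 further: score merges 667 nm channel intensity with signal to noise over triplicate slides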
# [17] = tested on: Chordin-like protein 2 (CHRDL2); test: CHRDL2 small-molecule binders, primary screen, biochemical, small-molecule microarray, 635 nm fluorescence (AID 1126); details: small-molecule microarray binding, fluorescence 635 nm; higher = more signal;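 further: printed compound slides probed with Chrdl2 protein at 4 µg/mL for 1 h at 4 C; score merges 667 nm emission intensity with signal to noise over three replicate slides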
# [18] = target: Concanavalin-A (Canavalia ensiformis) (UniProt P02866); test: ConA small-molecule binders, primary screen, artefact control for SMM control protein annotation, biochemical, small-molecule microarray, Alexa647 label, 635 nm (AID 1127); details: ConA-A647 binding fluorescence, higher = more signal;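 further: z combines 667 nm emission intensity with signal-to-noise across three replicate slides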
# Concanavalin-A (Canavalia ensiformis), sequence (P02866 whole entry, looked up): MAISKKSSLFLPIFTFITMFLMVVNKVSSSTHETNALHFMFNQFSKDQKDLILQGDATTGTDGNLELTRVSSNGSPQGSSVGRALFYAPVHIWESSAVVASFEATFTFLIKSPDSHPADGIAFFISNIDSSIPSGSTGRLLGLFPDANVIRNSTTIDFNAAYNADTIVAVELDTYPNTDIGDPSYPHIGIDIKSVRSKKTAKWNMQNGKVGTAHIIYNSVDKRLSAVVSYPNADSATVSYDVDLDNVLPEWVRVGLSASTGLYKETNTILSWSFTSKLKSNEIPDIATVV
smiles,measurement,setting,value
NC(=O)N1C(=O)C2C(C1=O)C1C=C(CCCO)C2C(c2ccc(CN3CCCC3)cc2)N1Cc1sc2ccccc2c1Cl (stereo not given),composite z-score,[1],0.53
same,z-score,[2],-2.9
same,composite z-score,[3],-0.292
same,composite z-score,[4],0.302
same,composite z-score,[5],0.424
same,composite z-score,[6],-0.0735
same,composite z-score,[7],-0.0146
same,composite z-score,[8],-0.342
same,composite z-score,[9],-0.218
same,composite z-score,[10],0.187
same,composite z-score,Albumin (Bos taurus),0.492
same,composite Z-score,[11],-1.02 (inactive)
same,composite z-score,[12],0.124
same,composite z-score,[13],-0.258
same,composite z-score,[14],0.832
same,composite z-score,[15],0.712
same,composite z-score,[16],0.242
same,composite z-score,Sam68 (KHDRBS1),-0.0045
same,composite z-score,[17],-0.352
same,composite z-score,[18],0.271
CN(C)CCCCNC(=O)[C@H]1C[C@H]2C(=O)N3CCC[C@H]3C(=O)N2[C@H]1c1cccc(OCCO)c1,composite z-score,[1],1.4
same,z-score,[2],-0.0955
same,composite z-score,[3],-0.35
same,composite z-score,[4],0.915
same,composite z-score,[5],0.836
same,composite z-score,[6],-0.144
same,composite z-score,[7],0.134
same,composite z-score,[8],1.14
same,composite z-score,[9],0.495
same,composite z-score,[10],1.43
same,composite z-score,Albumin (Bos taurus),-0.115
same,composite Z-score,[11],1.68 (inactive)
same,composite z-score,[12],0.234
same,composite z-score,[13],-0.117
same,composite z-score,[14],0.519
same,composite z-score,[15],1.12
same,composite z-score,[16],0.392
same,composite z-score,Sam68 (KHDRBS1),1.04
same,composite z-score,[17],-0.52
same,composite z-score,[18],0.794
C[N+](C)(C)CCCC[C@@H]1NC(=O)[C@@H]2C[C@H](C(=O)NCc3ccc(F)cc3)[C@H](c3ccc(O)cc3)N2C1=O,composite z-score,[1],0.132
same,z-score,[2],-0.0213
same,composite z-score,[3],-0.392
same,composite z-score,[4],-0.1
same,composite z-score,[5],0.0305
same,composite z-score,[6],-0.178
same,composite z-score,[7],-0.381
same,composite z-score,[8],-0.28
same,composite z-score,[9],2.44
same,composite z-score,[10],1.24
same,composite z-score,Albumin (Bos taurus),-0.635
same,composite Z-score,[11],-0.43 (inactive)
same,composite z-score,[12],-0.307
same,composite z-score,[13],-0.0662
same,composite z-score,[14],0.413
same,composite z-score,[15],0.933
same,composite z-score,[16],0.873
same,composite z-score,Sam68 (KHDRBS1),-0.636
same,composite z-score,[17],0.189
same,composite z-score,[18],0.607
C=CC[C@]1(C(=O)NCC(O)CO)COC(c2ccc(OCCCO)cc2)=N1 (stereo not given in full),composite z-score,[1],-0.683
same,z-score,[2],0.412
same,composite z-score,[3],-0.531
same,composite z-score,[4],-0.189
same,composite z-score,[5],0.202
same,composite z-score,[6],0.0618
same,composite z-score,[7],1.01
same,composite z-score,[8],-0.21
same,composite z-score,[9],1.53
same,composite z-score,[10],-1.21
same,composite z-score,Albumin (Bos taurus),-0.506
same,composite Z-score,[11],-0.181 (inactive)
same,composite z-score,[12],0.0897
same,composite z-score,[13],-0.0209
same,composite z-score,[14],0.674
same,composite z-score,[15],1.56
same,composite z-score,[16],0.553
same,composite z-score,Sam68 (KHDRBS1),-0.174
same,composite z-score,[17],-0.582
same,composite z-score,[18],-1.45
NC(=O)N1C(=O)C2C(C1=O)C1C=C(CCCO)C2C(c2ccc(CN3CCCC3)cc2)N1Cc1cc2c(cc1Br)OCO2 (stereo not given),composite z-score,[1],-1.36
same,z-score,[2],-1.51
same,composite z-score,[3],0.943
same,composite z-score,[4],-0.666
same,composite z-score,[5],-0.361
same,composite z-score,[6],-0.128
same,composite z-score,[7],0.0796
same,composite z-score,[8],-0.252
same,composite z-score,[9],0.187
same,composite z-score,[10],-0.493
same,composite z-score,Albumin (Bos taurus),-0.939
same,composite Z-score,[11],-0.328 (inactive)
same,composite z-score,[12],-0.323
same,composite z-score,[13],-0.117
same,composite z-score,[14],0.339
same,composite z-score,[15],0.344
same,composite z-score,[16],0.117
same,composite z-score,Sam68 (KHDRBS1),-0.312
same,composite z-score,[17],0.192
same,composite z-score,[18],-0.129
[N-]=[N+]=Nc1ccccc1[C@@H]1OC(c2ccc(OCCCO)cc2)=N[C@]1(CCS(=O)(=O)c1ccccc1)C(=O)NCC(O)CO (stereo not given in full),composite z-score,[1],0.535
same,z-score,[2],-0.485
same,composite z-score,[3],-0.741
same,composite z-score,[4],0.867
same,composite z-score,[5],-0.271
same,composite z-score,[6],-0.0977
same,composite z-score,[7],-0.0011
same,composite z-score,[8],0.437
same,composite z-score,[9],2.18
same,composite z-score,[10],0.534
same,composite z-score,Albumin (Bos taurus),0.91
same,composite Z-score,[11],0.339 (inactive)
same,composite z-score,[12],-0.023
same,composite z-score,[13],0.014
same,composite z-score,[14],0.564
same,composite z-score,[15],2.5
same,composite z-score,[16],0.649
same,composite z-score,Sam68 (KHDRBS1),0.885
same,composite z-score,[17],-0.165
same,composite z-score,[18],0.998
